Screens deposited in PubChem by National Center for Advancing Translational Sciences (NCATS).
The list is not random: actives were taken first. Their share in the collection is about 4.6%.
D1 PAM = Potentiators of Human D1 Dopamine Receptor: qHTS; potentiation, % at 10 µM; HEK293 TREx D1 cells, calcium flux, dopamine EC20 potentiation; 360,000 tested, 0.036% active; AID 504651, 2011; D(1A) dopamine receptor (Homo sapiens), P21728; in the data active means potentiation above about 30%; further: 0% is about no effect
TRHR agonist = qHTS for Small Molecule Agonists and Allosteric Enhancers of Human TRH Receptor: Primary Screen for Agonists; activation, % at 2 µM; Thyrotropin-releasing hormone receptor (Homo sapiens), P34981; 360,000 tested, 0.18% active; TRHR cells, calcium flux fluo-8, FDSS agonist mode; further: 0% is about no effect
Target sequence (P34981 whole entry, looked up): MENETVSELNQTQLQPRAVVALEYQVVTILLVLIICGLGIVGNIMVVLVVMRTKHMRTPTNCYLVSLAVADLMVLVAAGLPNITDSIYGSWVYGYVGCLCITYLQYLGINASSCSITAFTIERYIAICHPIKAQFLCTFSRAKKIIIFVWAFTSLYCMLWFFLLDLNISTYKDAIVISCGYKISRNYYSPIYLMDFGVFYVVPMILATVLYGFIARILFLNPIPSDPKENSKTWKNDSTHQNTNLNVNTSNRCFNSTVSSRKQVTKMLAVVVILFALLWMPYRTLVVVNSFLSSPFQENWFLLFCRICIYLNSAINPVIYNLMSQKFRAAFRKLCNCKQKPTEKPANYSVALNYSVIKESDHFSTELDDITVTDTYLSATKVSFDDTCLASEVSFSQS
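Steps: seed TRHR cells overnight; add fluo-8 no-wash Ca dye, RT 30 min–1.5 h; record 10 s baseline; pin-transfer compounds; monitor fluorescence 1 cycle/s for the agonist window. Calcium increases flag candidate agonists.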
D1 antag = Antagonist of Human D 1 Dopamine Receptor: qHTS. D(1A) dopamine receptor (Homo sapiens), P21728. HEK293 TREx D1 cells, calcium flux, dopamine EC80; active compounds read low. activity change, negative = inhibition, % at 10 µM. 360,000 tested, 3.2% active. AID 504652, 2011; in the data active means activity change below about -30%; further: on the % scale 0 is the no-effect control and ±100 the full control effect
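Inducible Hek293 Trex D1 cells (tetracycline, overnight, 30 C). Calcium dye 30–90 min RT. Antagonist mode: EC80 dopamine added after 180 s compound read.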
TRHR PAM = qHTS for Small Molecule Agonists and Allosteric Enhancers of Human TRH Receptor: Primary Screen for Enhancers | enhancement, % at 2 µM | TRHR cells, fluo-8 calcium fluorescence, EC20 TRH enhancement | 360,000 tested, 0.66% active; in the data active means enhancement above about 30%; further: 0% is about no effect
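Enhancer read-out: after compound pinning and an initial kinetic agonist-mode read, an EC20 of TRH (10 nM final) was injected and fluo-8 calcium signal (Ex 480/Em 530) followed at 1 s/cycle for 100 cycles in TRHR-expressing cells.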
D1 ag = Allosteric Agonists of the Human D1 Dopamine Receptor: qHTS. D(1A) dopamine receptor (Homo sapiens), P21728. HEK293 T-REx D1 cells, calcium flux, agonist mode. activation, % at 2 µM. 360,000 tested, 1% active. AID 504660, 2011; further: 0% is about no effect
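Tetracycline-induced HEK293 TREx D1 cells, force-coupled to calcium signalling, were dye-loaded with a no-wash calcium kit. Compound was pin-added after a 10 s baseline. Fluorescence was read kinetically at 1 cycle/s for 180 s, with calcium rises flagged as agonism.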
* marks the source's active call; other numbers are inactive results. Unless noted, no stated cut-off is given here; in the data, active means activation above about 30%; inactive means the rest.

What do the screens show for `C=C1C(=O)C=C2CN(C(=O)c3ccccc3)[C@@](Cc3ccc(F)cc3)(C(=O)OC)[C@@H]12`?
D1 PAM: 5; TRHR agonist: 17; D1 antag: -35*; TRHR PAM: 0; D1 ag: 90*

How did CS(=O)(=O)NN1C(=O)c2ccccc2NC1c1ccccc1O (centres undefined) do in these assays?
D1 PAM: -4; TRHR agonist: 0; D1 antag: -13; TRHR PAM: -5; D1 ag: 0

How did CCc1ccc(CNC(=O)c2cnc3sc(N4CCCCCC4)nn3c2=O)cc1 do in these assays?
D1 PAM: -4; TRHR agonist: 0; D1 antag: 0; TRHR PAM: -4; D1 ag: 4

Results for O=C(CC(NS(=O)(=O)c1ccc(Cl)cc1)c1ccco1)NCc1ccco1 (centres undefined) ?
D1 PAM: -4; TRHR agonist: -1; D1 antag: -38*; TRHR PAM: -5; D1 ag: 9

Results for Cc1ccc(C)c(OCCCn2c(-c3ccc(Cl)cc3)nc3ccccc3c2=O)c1 ?
D1 PAM: 3; TRHR agonist: 0; D1 antag: -6; TRHR PAM: 1; D1 ag: 1

What do the screens show for `Cc1ccc(OC(=O)CSc2nnc(-c3ccc4c(c3)OCO4)o2)c(C)c1`?
D1 PAM: 0; TRHR agonist: 0; D1 antag: -6; TRHR PAM: 3; D1 ag: 0

How did C/C(O)=c1/cnc2nc3ccccc3n2c1=O do in these assays?
D1 PAM: -8; TRHR agonist: 0; D1 antag: -44*; TRHR PAM: -7; D1 ag: 3

What do the screens show for `COC(=O)CCCC(=O)N1CCCC(CCC(=O)NCc2ccc(F)c(F)c2)C1` (centres undefined)?
D1 PAM: -6; TRHR agonist: -1; D1 antag: -44*; TRHR PAM: 7; D1 ag: 8

How did CCOC(=O)c1ccccc1NC(=O)COC(=O)CC(C)(C)CC1=NS(=O)(=O)c2ccccc2N1 do in these assays?
D1 PAM: 0; TRHR agonist: -1; D1 antag: -37*; TRHR PAM: 3; D1 ag: 14

What do the screens show for `CCc1ccccc1NC(=O)CN(C)S(=O)(=O)c1cccc2nsnc12`?
D1 PAM: 7; TRHR agonist: -1; D1 antag: -19; TRHR PAM: -2; D1 ag: -2

What do the screens show for `N#Cc1nc(NC2CCCC2)c2ncn(-c3cc(F)cc(F)c3)c2n1`?
D1 PAM: -2; TRHR agonist: 1; D1 antag: 5; TRHR PAM: -3; D1 ag: 0

What do the screens show for `S=c1[nH]nc(-c2cccc(Cl)c2)n1/N=C/c1ccco1`?
D1 PAM: -6; TRHR agonist: -1; D1 antag: -10; TRHR PAM: 5; D1 ag: 1

How did CCOC(=O)C1CCCN(c2c(N3CCN(c4ccccn4)CC3)c(=O)c2=O)C1 (centres undefined) do in these assays?
D1 PAM: -12; TRHR agonist: 0; D1 antag: -52*; TRHR PAM: 3; D1 ag: 1

How did COc1c(CC=C(C)C)cc(C2CC(=O)c3c(O)cc(O)cc3O2)cc1CC=C(C)C (centres undefined) do in these assays?
D1 PAM: -8; TRHR agonist: 0; D1 antag: -13; TRHR PAM: 33*; D1 ag: 3

Results for Cc1nc2ccccc2n1C1CCN(CC(=O)Nc2ccccc2Br)CC1 ?
D1 PAM: -5; TRHR agonist: 11; D1 antag: -14; TRHR PAM: -3; D1 ag: 52*

How did COc1ccccc1OC1OC2COC(c3ccco3)OC2C(O)C1NC(C)=O (centres undefined) do in these assays?
D1 PAM: 1; TRHR agonist: 0; D1 antag: -2; TRHR PAM: 7; D1 ag: 2

Results for CCCCOc1cccc(C(=O)Nc2cccc(-c3nc4ncccc4o3)c2C)c1 ?
D1 PAM: -1; TRHR agonist: -2; D1 antag: 6; TRHR PAM: 43*; D1 ag: -1

How did COc1ccc(-c2[nH]ncc2/C=N\NS(=O)(=O)c2ccc(Cl)cc2)cc1 do in these assays?
D1 PAM: -5; TRHR agonist: 0; D1 antag: -42*; TRHR PAM: 1; D1 ag: 3

What do the screens show for `Cc1ccc(Oc2ccc(Oc3ccc(C)cc3)nn2)cc1`?
D1 PAM: 1; TRHR agonist: -1; D1 antag: 1; TRHR PAM: 12; D1 ag: 44*

What do the screens show for `O=C(NCc1ccccc1)c1ccc(CSc2nc3cccnc3n2Cc2cccc(F)c2)cc1`?
D1 PAM: -3; TRHR agonist: 1; D1 antag: -5; TRHR PAM: 10; D1 ag: 8

How did COc1ccc2cc3cc(C(=O)NCCN4CCN(c5ccccc5F)CC4)oc3nc2c1 do in these assays?
D1 PAM: -7; TRHR agonist: -1; D1 antag: -19; TRHR PAM: -5; D1 ag: 0

What do the screens show for `OC(COc1ccc2cc(Br)ccc2c1)CN1CCN(c2ccccn2)CC1` (centres undefined)?
D1 PAM: 16; TRHR agonist: 0; D1 antag: -6; TRHR PAM: 19; D1 ag: -1

What do the screens show for `O=C(Nc1ccc(Oc2cccc(C(F)(F)F)c2)nc1)c1ccccc1`?
D1 PAM: -2; TRHR agonist: 4; D1 antag: -22; TRHR PAM: 2; D1 ag: 15

Results for CC(C)c1ccc(/C=C2\Oc3c(ccc(O)c3CN3CCN(C)CC3)C2=O)cc1 ?
D1 PAM: 0; TRHR agonist: 12; D1 antag: -9; TRHR PAM: 9; D1 ag: 68*

What do the screens show for `CC(C)Cn1cc(C(=O)N2CCN(c3cccc(Cl)c3)CC2)c2c3ccccc3n(C)c2c1=O`?
D1 PAM: 2; TRHR agonist: 2; D1 antag: 2; TRHR PAM: 7; D1 ag: 6

What do the screens show for `COc1ccc([C@H]2CC(=O)C=C(c3cccc4c3sc3ccccc34)C2)cc1OC`?
D1 PAM: -4; TRHR agonist: 1; D1 antag: -36*; TRHR PAM: 2; D1 ag: 6

Results for COc1cc(OC)c2c(-c3ccccc3)cc(=O)oc2c1C(CC(=O)N1CCCC1)c1ccc2c(c1)OCO2 (centres undefined) ?
D1 PAM: -8; TRHR agonist: 0; D1 antag: -36*; TRHR PAM: -2; D1 ag: 12
